Test results: PubChem BioAssay (NCATS)
Results filed as inconclusive are left out. Activity calls are given as the source filed them. The call rests on the fitted dose curve; in most records, active means well fitted inhibition curve with a large enough effect; inconclusive means small, poorly fitted or top-dose-only effect; inactive means no such curve, though single readings can be large or run the other way.

target: Rap guanine nucleotide exchange factor 3 (Homo sapiens) (UniProt O95398); experiment: Counterscreen qHTS for antagonist of cAMP-regulated guanine nucleotide exchange factor 3 (EPAC1) (AID 1645888); conditions: Rap1B-BODIPY-GDP nucleotide exchange, fluorescence; series mostly up to 154 µM; activity change, negative = inhibition: at the top concentration;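 further: fluorescence loss as bound BODIPY-GDP is released from Rap1B; % of control where 0% means no effect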
Sequence (O95398 whole entry, looked up): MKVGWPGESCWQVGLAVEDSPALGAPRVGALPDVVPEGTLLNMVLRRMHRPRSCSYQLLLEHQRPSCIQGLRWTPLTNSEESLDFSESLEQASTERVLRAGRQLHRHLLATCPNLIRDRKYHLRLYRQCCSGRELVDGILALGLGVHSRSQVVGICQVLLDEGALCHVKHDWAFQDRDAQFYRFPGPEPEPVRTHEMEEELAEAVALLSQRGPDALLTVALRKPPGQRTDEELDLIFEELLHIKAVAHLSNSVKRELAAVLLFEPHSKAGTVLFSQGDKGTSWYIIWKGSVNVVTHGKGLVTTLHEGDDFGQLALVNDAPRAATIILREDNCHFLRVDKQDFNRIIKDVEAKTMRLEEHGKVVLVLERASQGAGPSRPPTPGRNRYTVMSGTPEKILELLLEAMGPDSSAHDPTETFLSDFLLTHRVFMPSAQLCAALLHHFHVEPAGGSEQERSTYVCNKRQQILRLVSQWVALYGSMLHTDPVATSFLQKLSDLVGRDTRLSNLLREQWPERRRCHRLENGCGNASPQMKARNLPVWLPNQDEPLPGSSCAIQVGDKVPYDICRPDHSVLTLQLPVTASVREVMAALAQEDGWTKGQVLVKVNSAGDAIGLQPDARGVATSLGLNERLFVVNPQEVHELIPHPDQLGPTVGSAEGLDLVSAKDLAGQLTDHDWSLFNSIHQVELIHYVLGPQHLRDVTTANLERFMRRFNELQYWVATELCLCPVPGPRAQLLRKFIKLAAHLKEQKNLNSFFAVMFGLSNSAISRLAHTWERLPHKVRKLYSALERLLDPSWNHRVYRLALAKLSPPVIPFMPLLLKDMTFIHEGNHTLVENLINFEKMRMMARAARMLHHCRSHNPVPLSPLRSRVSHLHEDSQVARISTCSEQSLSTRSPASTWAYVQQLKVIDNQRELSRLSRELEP
In short: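 Measured: fluorescence of BODIPY-GDP bound to Rap1B, which falls as exchange proceeds. Conditions include 50 uM competing GDP, 5 and 30 min reads, and a later cAMP challenge for antagonist detection.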

SMILES | activity change, negative = inhibition
CCN1/C(=C/c2ccc3cc(C)ccc3[n+]2CC)Sc2ccccc21 | 0.29% (inactive)
COc1ccc(N2CCN(C(=O)CSc3ncn[nH]3)CC2)cc1 | 4.82% (inactive)
CN(C)C(=S)Oc1ccccc1-c1ccccc1OC(=S)N(C)C | -0.125% (inactive)
Clc1ccc(-c2cc3ccccc3nc2N2CCOCC2)cc1 | 7.84% (inactive)
Cc1ccsc1C(=O)OCC(=O)NCCNC(=O)COC(=O)c1sccc1C | 24.2% (inactive)
O=C(/C=C/c1ccc([N+](=O)[O-])cc1)Nc1cccc(C(=O)Nc2ccccc2C(=O)O)c1 | 0.771% [at 30.8 µM] (inactive)
CCCCn1c(N)c(N(CC(C)C)C(=O)C2CCN(C(=O)c3ccc(Cl)cc3)CC2)c(=O)[nH]c1=O | -21.4% (inactive)
CCC(=O)Nc1ccc(C(=O)NNC(=O)c2ccc([N+](=O)[O-])cc2)cc1 | 5.75% (inactive)
O=C(c1ccc(Br)cc1)N(Cc1cccs1)c1ccc(F)cc1 | -3.95% (inactive)
COc1ccccc1OCC(=O)Nc1cccc(S(=O)(=O)NC2=NCCCCC2)c1 | 8.81% (inactive)
CCN1C(=O)/C(=C/C=C2/SCCN2C)SC1=S | 0.532% [at 30.8 µM] (inactive)
Cc1nc(N)sc1C(=O)N1N=N1 | 0.613% (inactive)
CCCCN1C(=O)/C(=C/C=C2\Oc3ccccc3N2CC)SC1=S | 49% (inactive)
C=CCOc1ccc(C(c2c(C(=O)O)[nH]c3ccccc23)c2c(C(=O)O)[nH]c3ccccc23)cc1 | -20.5% (inactive)
CCN1C/C(=C/c2ccc(N3CCOCC3)cc2)C(=O)/C(=C/c2ccc(N3CCOCC3)cc2)C1 | 129% (inactive)
CCN(CC)c1nc(SCC(=O)O)nc(N(CC)CC)n1 | -10.2% (inactive)
CCOc1ccc(-n2c(SCC(=O)Nc3ccccc3OC)nc3c(oc4ccccc43)c2=O)cc1 | 16.3% (inactive)
